Records with an inconclusive call do not appear. The source made the active and inactive calls. Unless noted, calls come from the whole dose curve; as a rule, active = well fitted curve in the direction sought with a large enough effect; inconclusive = small, poorly fitted or top-dose-only effect, or another doubt; inactive = no such curve, though single readings can be large; an effect the other way counts as inactive or inconclusive.
How the values were obtained:
[1] = qHTS Assay for Identification of Small Molecule Agonists for NFkB Signaling Pathway. (AID 624478);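 note: compounds tested together with TNF alpha at its EC50 of 10 pM; 0% is about no effect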
Method in brief: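 Assay medium contained 0.5% FBS and 10 mM HEPES pH 7.3. Compounds were added together with TNF alpha (10 pM final), incubated 5 h at 37 C, and the beta-lactamase signal was measured fluorometrically.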

[2] = qHTS Assay for Identification of Small Molecule Antagonists for NFkB Signaling Pathway. (AID 624479; calls by dose curve;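 note: pathway stimulated with TNF alpha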; note: potency is the fitted concentration of half-maximal effect)
[3] = Cell Proliferation Assay against the TMD8 Cell Line (AID 651645); conditions: TMD8 DLBCL cell line proliferation/viability; at 46.1 µM (top of the series);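 note: cells exposed to compound for 48 h before reading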
Method in brief: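 TMD8 cells, 500/well in RPMI with 5% FBS, dosed immediately and grown 48 h at 37 C, 5% CO2. CellTiter-Glo luminescence normalised to DMSO 100% and 9.2 uM bortezomib (final) 0%.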

[4] = Cell Proliferation Assay against the HBL1 Cell Line (AID 651646); conditions: HBL1 DLBCL cells; at 46.1 µM (top of the series);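 note: cells exposed to compound for 48 h before reading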
Method in brief: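 CellTiter-Glo luminescence after 48 h compound exposure at 37C gives percent activity, with DMSO as 100% and 9.2 uM bortezomib final as 0%. Cells: 500 log-phase HBL1 per well, RPMI plus 5% FBS.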

[5] = Cell Proliferation Assay against the TMD8 Cell Line (Caspase readout at 8 hrs) (AID 651713); note: potency is the fitted concentration of half-maximal effect
Method in brief: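 Luminescent caspase 3/7 assay; TMD8 cells, 8 h treatment at 37C, 5% CO2. Normalisation: DMSO 0%, 9.2 uM bortezomib 100%.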

[6] = Cytotoxicity counterscreen for NFkB agonists and antagonists (AID 624476);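 note: cells exposed to compound for 48 hours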; note: potency is the fitted concentration of half-maximal effect
[7] = Cell Proliferation Assay against the TMD8 Cell Line (Caspase readout at 16 hrs) (AID 651712); note: potency is the fitted concentration of half-maximal effect
Method in brief: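 Caspase-Glo luminescence measured apoptosis after a 16 h, 37 C compound exposure of TMD8 cells (500 cells/well, 5% FBS RPMI). DMSO set 0% and bortezomib at 9.2 uM final set 100% activity.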

Row | Structure (SMILES) | outcome [1] | Potency [2] | viability (% of control) [3] | viability, percent of control [4] | Potency [5] | Potency [6] | Potency [7]
1 | CCCCCCCCCCCCCC(=O)N[C@H](CO)[C@H](O)c1ccc([N+](=O)[O-])cc1 | inactive | 29.8 µM (active) | 4.37% | 21.7% | inactive | – | –
2 | Cc1nn(Cc2ccccc2Cl)c(C)c1CN(C)CC(O)COc1ccc(Cl)cc1 (stereo not given) | inactive | inactive | 9.51% | 2.62% | inactive | inactive | –
3 | O=C(Nc1ccc(OC(F)(F)F)cc1)c1sccc1NCc1ccnc2ccccc12 | inactive | – | 9.29% | 26% | – | 33.2 µM (active) | inactive
4 | Cc1cccc(Nc2nc(N[C@@H]3CCCC[C@H]3N)ncc2C(N)=O)c1 | inactive | – | 2.81% | 2.69% | inactive | inactive | –
5 | O=C(O)c1ccc(O)c2ncc(N3CCOCC3)cc12 | inactive | inactive | 77.1% | 74% | inactive | inactive | inactive
6 | Cc1cc2c(cc1C1(c3ccc(C(=O)O)cn3)CC1)C(C)(C)CCC2(C)C | inactive | – | 79.3% | 48.2% | inactive | – | inactive
7 | Cc1ccc(C(=O)N(CCCN)[C@@H](c2nc3cc(Cl)ccc3c(=O)n2Cc2ccccc2)C(C)C)cc1 | inactive | – | 0.587% | 1.66% | – | 23.5 µM (active) | –
8 | CC(C)C[C@H](NC(=O)c1cc2ccccc2s1)C(=O)N1CCN(C(=O)[C@H](CO)NS(=O)(=O)c2ccc(Cl)cc2Cl)CC1 | inactive | – | -0.483% | 3.69% | – | inactive | –
9 | CCc1cc(-c2n[nH]c(C)c2-c2ccc3c(c2)OCCO3)c(O)cc1O | inactive | 3.75 µM (active) | 38.2% | 34.6% | – | – | 23.5 µM (active)
10 | CC(=O)Nc1cccc(-n2c(=O)n(C3CC3)c(=O)c3c(Nc4ccc(I)cc4F)n(C)c(=O)c(C)c32)c1 | inactive | – | 0.993% | 6.64% | – | – | –
11 | CC(O)=C(C#N)C(=O)Nc1ccc(C(F)(F)F)cc1 | inactive | 1.88 µM (active) | 43.6% | 56.6% | inactive | – | inactive
12 | CC1=C[C@@H]2[C@@H]([C@@H](O)C[C@@]3(C)[C@H]2C[C@@H](C)[C@]3(O)C(=O)CO)[C@@]2(C)Cc3cnn(-c4ccccc4)c3C=C12 | inactive | – | 0.486% | 2.33% | – | – | –
13 | CCCCn1c(=O)n(Cc2ccccc2F)c(=O)c2[nH]c(Cc3ccc(NC(C)=O)cc3)nc21 | inactive | 6.68 µM (active) | 5.19% | 4.28% | inactive | inactive | inactive
14 | CN(C)CCN(C)C(=O)c1ccc(NC(=O)Nc2ccc(-c3nc(N4CCOCC4)c4ccn(CC(F)(F)F)c4n3)cc2)cc1 | inactive | – | 0.807% | 1.25% | 29.6 µM (active) | 4.18 µM (active) | –

Source: PubChem BioAssay (NCATS)
